In PubChem BioAssay AID492998 (Southern Research Specialized Biocontainment Screening …, 2010):
Hit rate of the full screen: of about 2,300 compounds, about 550 (24%) were called active. The rule behind the calls is not given here. Not all results are given here. Where a call stands in place of a potency, no number is given. Potency and affinity values are given separately.

Test: Vero E6 cell cytotoxicity, dose response, cytotoxicity control for non-replicating M. tuberculosis project, secondary assay (AID 492998)
Settings: series mostly up to 20 µM

Compound	outcome
Cc1ccc(N2C(=O)CC(Sc3nccc(C)n3)C2=O)cc1 (stereo not given)	inactive
Cc1cccc(C2=N/C(=C\c3cccnc3)C(=O)O2)c1	inactive
Cc1ccc(-c2noc(CCC(=O)Nc3cccc(C#N)c3)n2)cc1	inactive
CCNc1nc(NC(C)(C)C)nc(N2CCCCC2)n1	inactive
COc1cc(NC(=O)C/C(C)=N/NC(=O)c2cccs2)c(OC)cc1Cl	inactive
O=C(OCC(=O)N1CCCc2ccccc21)c1ccc(S(=O)(=O)C(F)F)cc1	inactive
CCOC(=O)COc1ccc2c(c1)C(=O)CC(C)(c1cccnc1)O2 (stereo not given)	inactive
CC(/C=C/c1ccccc1)=N\NC(=O)c1ccc2c(c1)OCCO2	inactive
O=C(Oc1cccc2cccnc12)c1ccc2c(c1)OCCO2	inactive
O=C(N/N=C\c1ccccc1OCc1ccccc1)c1ccco1	inactive
Cc1occc1C(=O)N/N=C/c1ccc[nH]1	inactive
O=C(N/N=C/c1ccc[nH]1)c1ccc2c(c1)OCO2	inactive
C/C(=N\NC(=O)c1cccs1)c1ccc2c(c1)OCO2	inactive
COCCCn1c(=NC(=O)c2ccccc2)c(C#N)cc2c(=O)n3cccc(C)c3nc21	inactive
CCOC(=O)COc1c(-c2ccc(OC)cc2)oc2ccccc2c1=O	inactive
O=C1CC(N2CCN(c3ccc(F)cc3)CC2)C(=O)N1Cc1ccccc1 (stereo not given)	inactive
O=C1NCC(O)=C1C=Nc1ccccc1O	inactive
COC(=O)c1cccc(COC(=O)c2cc3ccccc3oc2=O)c1	inactive
CN(CCCCOc1ccc(F)cc1)Cc1ccccc1	inactive
O=C(Nc1ccn(Cc2ccccc2)n1)c1ccc(F)cc1	inactive
O=C(c1ccc([N+](=O)[O-])cc1[N+](=O)[O-])N1CCc2ccccc21	inactive
CCOC(=O)c1ccc(COC(=O)c2ccc(-c3nnc(-c4ccccc4)o3)cc2)o1	inactive
CC(/C=C/c1cccc([N+](=O)[O-])c1)=N\NC(=O)c1ccncc1	inactive
NC(=O)C1(N2CCCCC2)CCN(C2CC(=O)N(CCc3ccccc3)C2=O)CC1 (stereo not given)	inactive
COC(CNC(=O)c1ccc2c3c(onc13)-c1ccccc1C2=O)OC	inactive

Compound	outcome
O=[N+]([O-])c1cc(N=Nc2ccc3ccccc3c2)ccc1O	inactive
CCCCCCOc1ccc(N2C(=O)CC(N3CCN(C(=O)c4ccco4)CC3)C2=O)cc1 (stereo not given)	inactive
O=C(/C=C/Nc1ccccc1O)c1ccco1	inactive
O=C(Oc1ccccc1)c1ccc(NC(=O)c2ccco2)cc1	inactive
Nc1nnc(SCCCC(=O)c2ccc(Br)cc2)s1	inactive
CC(=O)c1c(C)n(C)c2ccc(OC(=O)c3ccco3)cc12	inactive
COc1cc(OC)cc(OC(=O)c2ccc3c(=O)n4c(nc3c2)CCC4)c1	inactive
COc1ccc(N2C(=O)CC(Sc3nc4ccccc4s3)C2=O)cc1OC (stereo not given)	inactive
COc1ccc(C(=O)CCS(=O)(=O)c2ccc(C)cc2)cc1OC	inactive
O=C(N/N=C/C=C/c1ccccc1)c1cccs1	inactive
O=C1Nc2ccc(Br)cc2/C1=C/C(=O)c1ccc2c(c1)OCO2	inactive
O=C1c2ccccc2CC1Sc1nnc(-c2ccncc2)o1 (stereo not given)	inactive
CCOC(=O)Cc1nc2cc(Cl)ccc2o1	inactive
c1ccc(-c2nnc(SCc3nnc(-c4cccs4)o3)o2)cc1	inactive
CCn1cc(C(=O)O)c(=O)c2cc(F)c(N3CCN(C(=S)NC(=O)c4ccccc4)CC3)cc21	inactive
O=C(COc1ccc(Cl)cc1)Nc1ccc(Cl)cn1	inactive
COc1cccc(COC(=O)CCNC(=O)c2ccc(Cl)cc2)c1OC	inactive
CC(/C=C/c1ccco1)=N\NC(=O)c1cccc(Cl)c1	inactive
CN(C)CC/C=C1/c2ccc(F)cc2Sc2ccc(Cl)cc21	inactive
O=C(COC(=O)c1ccc(Cl)s1)c1ccc[nH]1	inactive
O=C(NC(=S)Nn1cnc2c(cnn2-c2ccccc2)c1=O)c1ccccc1	inactive
CC(NC(=O)c1cc([N+](=O)[O-])cc([N+](=O)[O-])c1)c1ccc(-n2ccnc2)cc1 (stereo not given)	inactive
Cc1cccc(C)c1NC(=O)c1sc(N)nc1-c1ccccc1	inactive
O=C(COC(=O)Cc1ccc(Br)cc1)Nc1ccc(N2CCOCC2)cc1	inactive
O=C(COC(=O)c1cc2ccccc2oc1=O)Nc1ccc(F)cc1F	inactive

Compound	outcome
Clc1ccc(OC2CCN(Cc3nc(CC4CC4)no3)CC2)cc1	inactive
CCOC(=O)CCSc1n[nH]c(=S)s1	inactive
C(=C\c1ccccc1)/CSc1nc2ncccc2[nH]1	inactive
CC(C)=CCN1CCN(Cc2cn(C(C)C)c3ccccc23)CC1CCO (stereo not given)	inactive
Cc1ccc(/C=C2\SC(N3CCCC3)=NC2=O)cc1	inactive
CC(C)N1C(=O)NC(=O)C2(Cc3cc([N+](=O)[O-])ccc3N(C)C2c2ccccc2)C1=O (stereo not given)	inactive
Cc1ccc(NC(=O)COCC(=O)Nc2ccc(C)cc2)cc1	inactive
Cc1ccc(OCC(=O)Nc2ccc([N+](=O)[O-])cc2)cc1	inactive
NC(N)=N/N=C/c1cccc([N+](=O)[O-])c1O	inactive
O=C(N/N=C/C=C/c1ccccc1[N+](=O)[O-])c1ccncc1	inactive
O=C(NNc1nc2ccccc2s1)Nc1ccc(F)cc1	inactive
O=C(N/N=C/c1cccc([N+](=O)[O-])c1O)c1cccs1	inactive
O=[N+]([O-])c1c(Nc2ccccn2)cc(Cl)c2nonc12	inactive
COc1cc(Cl)cc(/C=N/NC(N)=O)c1O	inactive
CC1CCC/C(=C\Nc2ccc(C(=O)O)c(O)c2)C1=O (stereo not given)	inactive
Oc1ccccc1Nc1nc(NCC2CCCO2)c2ccccc2n1 (stereo not given)	inactive
CCSc1nsc(NC(=O)Nc2ccc(F)cc2F)n1	inactive
Clc1ccc(OCCCCN2CCc3ccccc3C2)cc1	inactive
COc1ccc(CC(=O)Nc2nccs2)cc1OC	inactive
COc1ccc(CCNc2cc(-c3ccccc3)nc3ncnn23)cc1	inactive
CCOC(=O)Cn1c(C)c(Br)c(=O)c2cccc(C)c21	inactive
FC(F)(F)c1nc(SCc2ccc(Cl)cc2Cl)n[nH]1	inactive
CC1CCCN(CCC(=O)c2ccc(Br)cc2)C1 (stereo not given)	inactive
CNc1nnc(Sc2ncccc2[N+](=O)[O-])s1	inactive
CN(CC(=O)Nc1ccc(C#N)cc1)Cc1ccc(Cl)c(Cl)c1	inactive
